# In PubChem BioAssay (NCATS):
# Records with an inconclusive call do not appear. A call without a number means that no potency is given here. Calls of active or inactive are those of the source. Calls come from the whole dose curve. Square brackets hold non-standard residues; d marks the D form. Peptide text beside a SMILES is read from it. * marks the point of attachment. Benzoyl(4-tBu) = CC(C)(C)c1ccc(C(=O)*)cc1; Lys(Et2) = CCN(CC)CCCC[C@H](N)C(=O)O
# How the values were obtained:
# [1] = Cytotoxicity counterscreen for inhibitors of SARS-CoV-2 cell entry (AID 1645845); conditions: outcome: dose series up to 57.1 µM unless noted; note: nearly all actives have a fitted effect of over 50% in size
# Outline: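 Expi293F/hACE2 cells seeded overnight; cpd pin-transferred in DMSO, 1 h preincubation, + media, 48 h 37 C 5% CO2; ATPLite 1step luminescence; normalized to cells and no cells.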
# [2] = Primary qHTS to identify inhibitors of SARS-CoV-2 cell entry (AID 1645846); conditions: SARS-CoV-2 pseudovirus cell entry assay, luminescence; activity change, negative = inhibition: at 57.1 µM (top of the series) unless noted; note: nearly all actives have a fitted effect of over 45% in size
# Outline: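 Entry measured by luciferase signal 48 h after adding SARS-CoV-2-S pseudotyped MLV particles to HEK293-ACE2 cells preincubated 1 h with compounds. Normalisation: bald particles and spike particles.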
# Potency is the fitted concentration of half-maximal effect.
SMILES,Potency [1],Potency [2],"activity change, negative = inhibition [2]"
CC1(C)[C@@H](O)CC[C@]2(C)[C@H]3C(=O)C=C4[C@@H]5C[C@@](C)(C(=O)O)CC[C@]5(C)CC[C@@]4(C)[C@]3(C)CC[C@@H]12,inactive,inactive,–
O=C(O)[C@H](CC(=O)N1C[C@H]2CCCC[C@H]2C1)Cc1ccccc1,inactive,–,-3.3%
NC1CCCN(c2c(/C=C3\SC(=O)NC3=O)cccc2-c2ccccc2)C1 (stereo not given),inactive,–,-5.59%
Cc1cc(Nc2cc(N)ncn2)c(=O)n2c1C(=O)NC21CCCCC1,inactive,inactive,–
CCOC(=N)c1nc2ccc3ncnc(Nc4cc(F)c(F)cc4Cl)c3c2s1,inactive,–,-20.9%
CN(C)Cc1ccc(S(=O)(=O)n2ccc(/C=C/C(=O)NO)c2)cc1,31.6 µM (active),–,2%
CC(C)(C)C(=O)CN1C(=O)[C@H](NC(=O)Nc2cccc(C(=O)O)c2)CN(C2CCCCC2)c2ccccc21,inactive,–,-4.52%
O=C(NCC(=O)N1CCCC1)Nc1ccc2cnccc2c1,inactive,–,-15.6%
C[C@]12CCC3[C@@H](CC[C@H]4NC(=O)C=C[C@]34C)[C@@H]1CC[C@@H]2C(=O)Nc1cc(C(F)(F)F)ccc1C(F)(F)F (stereo not given in full),inactive,–,-7.71%
CCN1CCN(Cc2ccc(NC(=O)c3ccc(C)c(NC(=O)c4cncc(-c5cccs5)c4)c3)cc2C(F)(F)F)CC1,31.6 µM (active),3.16 µM (active),–
c1ccc(CNCc2ccc(CN3CCCNCCNCCCNCC3)cc2)nc1,inactive,–,-7.13%
Cc1ccc(Nc2cc(N[C@@H]3CCCC[C@@H]3N)nnc2C(N)=O)nc1C,inactive,inactive,–
CC(C)(O)CC[C@@H](O)[C@](C)(O)[C@H]1CC[C@@]2(O)C3=CC(=O)[C@@H]4C[C@@H](O)[C@@H](O)C[C@]4(C)[C@H]3CC[C@]12C,inactive,–,-22.8%
Oc1ccc(Nc2nc(-c3ccc(Cl)cc3)cs2)cc1,inactive,28.2 µM (active),–
Cc1nn(C)c(COc2ccc(N3CCN(S(=O)(=O)N(C)C)CC3)cc2)c1-c1cccc2c(CCCOc3cccc4ccccc34)c(C(=O)O)n(CCN3CCOCC3)c12,inactive,–,-18.4%
Cn1cc(-c2cnc3ccc4ccc(CS(=O)(=O)NCc5ccccn5)cc4c(=O)c3c2)cn1,inactive,–,-59.2%
C[C@]12CC[C@H](O)CC1=CC[C@@H]1[C@@H]2CC[C@]2(C)C(c3cccnc3)=CC[C@@H]12,inactive,inactive,–
O=C(NCCCNc1nc(Nc2cccc(CN3CCOCC3)c2)ncc1C1CC1)C1CCC1,inactive,inactive,–
N#Cc1ccnc(Nc2cc(C3CCN(C4COC4)CC3)cc(N3CCC(F)(F)C3)n2)c1,8.91 µM (active),3.16 µM (active),–
CCN(CC)CCCC[C@H](NC(=O)[C@H](CC(C)C)NC(=O)[C@H](C)NC(=O)[C@H](Cc1ccccc1)NC(=O)c1ccc(C(C)(C)C)cc1)C(=O)N[C@@H](CO)C(=O)OC ({Benzoyl(4-tBu)}-FAL[Lys(Et2)]S-OMe),inactive,inactive,–

SMILES,Potency [1],Potency [2],"activity change, negative = inhibition [2]"
Cc1cc(-c2nc3cc(F)ccc3s2)ccc1NC(=O)[C@@H](N)CCCCN,22.4 µM (active),28.2 µM (active),–
OC[C@H]1O[C@@H](S[C@@H]2O[C@H](CO)[C@H](O)[C@H](n3cc(-c4cccc(F)c4)nn3)[C@H]2O)[C@H](O)[C@@H](n2cc(-c3cccc(F)c3)nn2)[C@H]1O,inactive,–,2.64%
O=C(COCC(=O)N1CCN(C(c2ccccc2)c2ccccc2)CC1)Nc1ccc(Cl)cc1C(=O)O,inactive,–,-0.414%
COC(=O)/C=C/C(=O)OC,inactive,–,-4.67%
COC1=C2C[C@H](C)C[C@H](OC)[C@H](O)[C@@H](C)/C=C(/C)[C@H](OC(N)=O)[C@@H](OC)/C=C\C=C(\C)C(=O)NC(=CC1=O)C2=O,inactive,inactive,–
Cn1c(-c2ccccc2C(F)(F)F)nnc1C12CCC(c3noc(C4CC(F)(F)C4)n3)(CC1)CC2,inactive,–,-12.8%
Cc1c[nH]c2nc(Nc3ccc(N4CCN(C)CC4)c(F)c3)nc(-c3cccc(CC#N)c3)c12,8.91 µM (active),2.51 µM (active),–
CCOCc1nc2c(N)nc3ccccc3c2n1CC(C)(C)O,inactive,–,-25%
O=C(NCC(=O)N1CC[C@H](NC2CCC(O)(c3ccc(-c4ncccn4)cn3)CC2)C1)c1cccc(C(F)(F)F)c1 (stereo not given in full),inactive,–,-29.7%
Cc1onc(-c2ccc(F)cc2)c1COc1ccc(C(=O)N2CCS(=O)(=O)CC2)cn1,inactive,–,-25.8%
O=C(O)CCNc1cc(N2CCc3ccccc3CC2)nc(-c2cccnc2)n1,inactive,inactive,–
Nc1ncnc2c1C(=O)N(c1ccc(C3CCC(CC(=O)O)CC3)cc1)CCO2 (stereo not given),inactive,–,-0.016%
COC[C@@H](c1ccc(C(F)(F)F)cc1)N1CCN(C2(C)CCN(C(=O)c3c(C)ncnc3C)CC2)C[C@@H]1C,inactive,–,-12.7%
CC#Cc1cncc(-c2ccc3c(c2)[C@@]2(N=C(C)C(N)=N2)C2(CCC(OC)CC2)C3)c1 (stereo not given in full),inactive,inactive,–
O=C(Cc1ccccc1)Nc1nnc(CCSCCc2nnc(NC(=O)Cc3ccccc3)s2)s1,inactive,inactive,–
C/C=C1\NC(=O)[C@H]2CSSCC/C=C\[C@H](CC(=O)N[C@H](C(C)C)C(=O)N2)OC(=O)[C@H](C(C)C)NC1=O,6.31 µM (active),7.08 µM (active),–
C[C@@H]1[C@H](O)[C@@H](C)/C=C/C=C/C=C/C=C/C=C/C=C/C=C/[C@H](O[C@@H]2O[C@H](C)[C@@H](O)[C@H](N)[C@@H]2O)C[C@@H]2O[C@](O)(C[C@@H](O)C[C@@H](O)[C@H](O)CC[C@@H](O)C[C@@H](O)CC(=O)O[C@H]1C)C[C@H](O)[C@H]2C(=O)O,inactive,inactive,–
CC(=NNC(=O)c1cccc(S(=O)(=O)N2CCOCC2)c1)c1cc(Cl)ccc1O,inactive,–,-7.45%
O=C(/C=C\n1cnc(-c2cc(C(F)(F)F)cc(C(F)(F)F)c2)n1)NNc1ccccn1,2.51 µM (active),3.16 µM (active),–
CCOc1cc(C(=O)N2CCC(N3CCN(C)CC3)CC2)ccc1Nc1ncc2c(n1)N(C1CCCC1)c1ccccc1C(=O)N2C,inactive,25.1 µM (active),–

SMILES,Potency [1],Potency [2],"activity change, negative = inhibition [2]"
CC(C)n1cc(-c2ccc3c(c2)N(C)CC3)c2c(NS(=O)(=O)c3ccn(C)n3)ccnc21,inactive,–,-1.94%
Cc1cn(CCN2CCN(c3ccccc3-c3cc(C#N)cc(C(=O)NCCCN4CCCC4)c3)CC2)c2ccccc12,35.5 µM (active),17.8 µM (active),–
COc1nc(N)nc2c1ncn2C1OC(CO)C(O)C1O (stereo not given),inactive,–,1.29%
O=C(CCNC(=O)c1ccc(OC(F)(F)F)cc1)N[C@@H]1CCCc2ccccc21,inactive,–,4.82%
COc1ccc(-n2cnc3cc(C(=O)N4CCCCC4)ccc32)cc1,inactive,–,0.509%
O=c1sn(-c2cccc3ccccc23)c(=O)n1Cc1ccccc1,inactive,inactive,–
O=C(c1ccc(/C=C/c2n[nH]c3ccccc23)cc1)N1CCNCC1,inactive,inactive,–
Cc1ccc(-c2nc(N)nc3c2nnn3Cc2cccc(CO[C@H]3CCOC3)n2)o1,inactive,–,-15.2%
CN(C)C1CCN(C(=O)c2ccc(NC(=O)Nc3ccc(-c4nc(N5CCOCC5)nc(N5CCOCC5)n4)cc3)cc2)CC1,1.12 µM (active),1.58 µM (active),–
CCn1c(N)c(C(=O)NC)c(=O)c2ccc(C#CC(C)(O)COC)nc21 (stereo not given),inactive,–,2.21%
CC1=NN(c2ccc(C(=O)O)cc2)C(=O)/C1=C/c1ccc(-c2cc(C)c(C)cc2[N+](=O)[O-])o1,inactive,inactive,–
Cc1c[nH]c(/C=C2\C(=O)Nc3ccccc32)c1CCC(=O)O,inactive,–,-20.8%
COc1ncc(Nc2ncc([C@H](C)N3CCN(S(C)(=O)=O)CC3)cc2-c2nc(C)nc(N)n2)cc1F,inactive,–,-47.8%
Cc1ccc(NC(=O)c2ccc(CN3CCNCC3)cc2)cc1Nc1nccc(-c2cccnc2)n1,25.1 µM (active),–,-27.5%
CO[C@H]1/C=C/O[C@@]2(C)Oc3c(C)c(O)c4c(O)c(c(/C=N/N5CCN(C)CC5)c(O)c4c3C2=O)NC(=O)/C(C)=C\C=C\[C@H](C)[C@H](O)[C@@H](C)[C@@H](O)[C@@H](C)[C@H](OC(C)=O)[C@@H]1C,inactive,–,-0.679%
Cc1ccc(NC(=O)c2ccc(CN3CC[C@H](N(C)C)C3)c(C(F)(F)F)c2)cc1Nc1nccc(-c2cncnc2)n1,inactive,–,-12% [at 27.1 µM]
CC(C)(O)[C@H]1CC[C@@](C)([C@H]2[C@@H](O)C[C@@]3(C)[C@@H]4C[C@H](O[C@@H]5O[C@H](CO)[C@@H](O)[C@H](O)[C@H]5O)[C@H]5C(C)(C)[C@@H](O[C@@H]6OC[C@@H](O)[C@H](O)[C@H]6O)CC[C@@]56C[C@@]46CC[C@]23C)O1,inactive,inactive,–
CCN(C(=O)c1ccccc1OC)c1cc2c(cc1N1CCNC[C@H]1C)n(C)c(=O)n2C,inactive,–,-9.57%
CN1C(=O)N[C@@H](Cc2c[nH]c3c(Cl)cccc23)C1=O,inactive,–,1.88%
COc1ccc(Cl)c(Nc2nc3ccccc3nc2NS(=O)(=O)c2cccc(NC(=O)C(C)(C)N)c2)c1,inactive,–,-26.9%
